Reference: publication PMC7862700, “An all-to-all approach to the identification of sequence-specific readers for epigenetic DNA modifications on cytosine”

Columns and labels:
Test in all cases: DAPPL (digital affinity profiling via proximity ligation, sequencing); 10 mM Tris-HCl pH 7.5, 50 mM NaCl, 1 mM DTT, 4% glycerol, room temperature, 30 min; GST-TFs on glutathione beads, 16-mer random dsDNA library, 0.1% formaldehyde crosslink after washing; high values mean tight binding
[1] = molecular target: T1, FLI1 (Homo sapiens, UniProt Q01543 1-452); conditions: protein: recombinant; tags: N-terminal GST; dsDNA, one strand shown
T1 sequence: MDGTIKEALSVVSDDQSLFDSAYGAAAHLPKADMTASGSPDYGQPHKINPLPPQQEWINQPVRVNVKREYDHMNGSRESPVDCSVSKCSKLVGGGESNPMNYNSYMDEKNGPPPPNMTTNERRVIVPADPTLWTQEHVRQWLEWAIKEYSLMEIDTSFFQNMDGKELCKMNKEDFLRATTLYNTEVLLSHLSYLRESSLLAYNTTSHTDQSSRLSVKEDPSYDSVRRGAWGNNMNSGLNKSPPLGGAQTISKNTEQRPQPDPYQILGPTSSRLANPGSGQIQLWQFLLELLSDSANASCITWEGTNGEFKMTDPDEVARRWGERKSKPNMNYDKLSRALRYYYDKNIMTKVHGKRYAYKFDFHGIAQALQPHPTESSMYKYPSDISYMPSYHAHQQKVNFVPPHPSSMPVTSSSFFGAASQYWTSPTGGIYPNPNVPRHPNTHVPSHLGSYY
Method in brief: (§1)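 Human transcription factors fused to GST were expressed in yeast, captured on glutathione beads, given DNA barcodes and pooled with a GST-only negative control. Pools were incubated with 200 nmole of a 16-mer random double-stranded DNA library in Tris/NaCl/DTT/glycerol buffer at room temperature for 30 min. They were then washed, crosslinked with 0.1% formaldehyde, proximity-ligated (BsaI/T4 ligase, 1 h, 37 °C), PCR-amplified and sequenced on an Illumina NextSeq500. Binding signal is each 6-mer's read frequency for a factor divided by its frequency for the GST control.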

[2] = molecular target: T2, ELK1 (Homo sapiens, UniProt P19419 1-428); conditions: protein: recombinant; tags: N-terminal GST; dsDNA, one strand shown
T2 sequence: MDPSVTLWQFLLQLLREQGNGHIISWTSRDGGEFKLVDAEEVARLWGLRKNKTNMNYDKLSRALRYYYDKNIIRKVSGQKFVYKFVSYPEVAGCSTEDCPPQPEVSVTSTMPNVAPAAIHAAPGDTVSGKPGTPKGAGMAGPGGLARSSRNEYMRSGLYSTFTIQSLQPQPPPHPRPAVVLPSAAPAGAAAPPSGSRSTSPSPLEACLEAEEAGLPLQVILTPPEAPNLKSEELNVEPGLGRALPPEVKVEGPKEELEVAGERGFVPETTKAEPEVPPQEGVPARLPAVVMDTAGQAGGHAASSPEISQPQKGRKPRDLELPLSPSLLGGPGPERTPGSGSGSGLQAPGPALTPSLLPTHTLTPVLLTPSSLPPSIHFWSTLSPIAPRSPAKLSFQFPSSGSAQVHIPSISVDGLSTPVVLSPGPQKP
Method in brief: as §1

[3] = molecular target: T3, GABPA (Homo sapiens, UniProt Q06546 1-454); conditions: protein: recombinant; tags: N-terminal GST; dsDNA, one strand shown
T3 sequence: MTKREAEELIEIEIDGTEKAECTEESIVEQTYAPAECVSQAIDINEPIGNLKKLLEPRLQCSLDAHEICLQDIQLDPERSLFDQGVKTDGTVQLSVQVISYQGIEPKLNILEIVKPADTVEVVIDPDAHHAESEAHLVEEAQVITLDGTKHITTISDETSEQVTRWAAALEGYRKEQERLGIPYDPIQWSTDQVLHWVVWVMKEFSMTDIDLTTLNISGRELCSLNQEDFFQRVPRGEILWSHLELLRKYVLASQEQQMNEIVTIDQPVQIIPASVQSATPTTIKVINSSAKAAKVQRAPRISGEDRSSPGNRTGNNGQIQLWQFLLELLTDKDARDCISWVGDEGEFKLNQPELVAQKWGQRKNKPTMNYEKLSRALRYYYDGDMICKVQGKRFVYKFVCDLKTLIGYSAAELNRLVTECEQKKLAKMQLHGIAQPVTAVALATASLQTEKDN
Method in brief: as §1

[4] = molecular target: T4, ERG (Homo sapiens, UniProt P11308 1-479); conditions: protein: recombinant; tags: N-terminal GST; dsDNA, one strand shown
T4 sequence: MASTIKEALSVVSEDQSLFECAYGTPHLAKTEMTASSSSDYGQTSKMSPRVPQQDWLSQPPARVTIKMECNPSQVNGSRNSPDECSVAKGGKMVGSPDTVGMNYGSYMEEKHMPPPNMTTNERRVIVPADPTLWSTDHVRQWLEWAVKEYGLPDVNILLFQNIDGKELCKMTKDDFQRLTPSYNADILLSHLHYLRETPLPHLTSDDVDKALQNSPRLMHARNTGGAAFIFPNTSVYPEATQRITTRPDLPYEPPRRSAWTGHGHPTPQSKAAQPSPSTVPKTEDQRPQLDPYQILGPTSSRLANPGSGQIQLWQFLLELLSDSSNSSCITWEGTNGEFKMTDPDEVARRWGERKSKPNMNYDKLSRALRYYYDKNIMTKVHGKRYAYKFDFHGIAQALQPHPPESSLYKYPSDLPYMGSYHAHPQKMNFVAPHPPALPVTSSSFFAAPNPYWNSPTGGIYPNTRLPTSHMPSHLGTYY
Method in brief: as §1

[5] = molecular target: ELF1 (Homo sapiens, UniProt P32519 1-619); conditions: protein: recombinant; tags: N-terminal GST; dsDNA, one strand shown
ELF1, sequence (P32519 whole entry): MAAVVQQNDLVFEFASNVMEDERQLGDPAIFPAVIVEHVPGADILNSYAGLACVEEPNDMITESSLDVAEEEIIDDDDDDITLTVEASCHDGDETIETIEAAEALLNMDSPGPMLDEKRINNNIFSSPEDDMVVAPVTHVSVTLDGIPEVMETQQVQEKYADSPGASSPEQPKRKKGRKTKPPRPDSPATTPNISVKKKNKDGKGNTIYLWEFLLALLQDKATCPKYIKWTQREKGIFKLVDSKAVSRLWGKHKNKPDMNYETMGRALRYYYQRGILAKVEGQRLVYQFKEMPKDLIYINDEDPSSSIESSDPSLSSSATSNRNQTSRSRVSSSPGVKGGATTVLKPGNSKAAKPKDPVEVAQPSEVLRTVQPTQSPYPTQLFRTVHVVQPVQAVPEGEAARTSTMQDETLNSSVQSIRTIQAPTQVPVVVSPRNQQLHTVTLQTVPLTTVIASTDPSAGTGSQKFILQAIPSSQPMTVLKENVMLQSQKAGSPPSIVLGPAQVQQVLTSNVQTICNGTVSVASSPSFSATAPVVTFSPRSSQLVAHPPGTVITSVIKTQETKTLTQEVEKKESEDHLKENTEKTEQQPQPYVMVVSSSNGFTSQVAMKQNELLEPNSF
Method in brief: as §1

[6] = molecular target: T5, EHF (Homo sapiens, UniProt Q9NZC4 1-300); conditions: protein: recombinant; tags: N-terminal GST; dsDNA, one strand shown
T5 sequence: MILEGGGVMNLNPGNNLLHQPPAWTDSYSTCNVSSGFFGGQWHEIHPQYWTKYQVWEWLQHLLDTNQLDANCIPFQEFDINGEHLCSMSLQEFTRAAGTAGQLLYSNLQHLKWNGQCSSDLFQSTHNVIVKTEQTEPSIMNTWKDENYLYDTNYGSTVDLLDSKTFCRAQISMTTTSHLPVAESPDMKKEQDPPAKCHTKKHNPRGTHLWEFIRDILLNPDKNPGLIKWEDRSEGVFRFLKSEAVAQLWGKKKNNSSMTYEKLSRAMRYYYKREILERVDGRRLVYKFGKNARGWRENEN
Method in brief: as §1

[7] = molecular target: SPI1 (Homo sapiens, UniProt P17947 1-270); conditions: protein: recombinant; tags: N-terminal GST; dsDNA, one strand shown
Method in brief: as §1

[8] = molecular target: SPIB (Homo sapiens, UniProt Q01892 1-262); conditions: protein: recombinant; tags: N-terminal GST; dsDNA, one strand shown
SPIB, sequence (Q01892 whole entry): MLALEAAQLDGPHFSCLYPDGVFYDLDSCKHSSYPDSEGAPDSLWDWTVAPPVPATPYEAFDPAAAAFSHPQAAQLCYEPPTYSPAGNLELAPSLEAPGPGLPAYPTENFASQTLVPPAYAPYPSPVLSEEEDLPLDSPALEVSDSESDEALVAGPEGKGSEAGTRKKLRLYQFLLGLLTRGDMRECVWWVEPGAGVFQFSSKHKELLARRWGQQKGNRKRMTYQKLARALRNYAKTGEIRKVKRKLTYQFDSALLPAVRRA
Method in brief: as §1

[9] = molecular target: T6, ELK3 (Homo sapiens, UniProt P41970 1-407); conditions: protein: recombinant; tags: N-terminal GST; dsDNA, one strand shown
T6 sequence: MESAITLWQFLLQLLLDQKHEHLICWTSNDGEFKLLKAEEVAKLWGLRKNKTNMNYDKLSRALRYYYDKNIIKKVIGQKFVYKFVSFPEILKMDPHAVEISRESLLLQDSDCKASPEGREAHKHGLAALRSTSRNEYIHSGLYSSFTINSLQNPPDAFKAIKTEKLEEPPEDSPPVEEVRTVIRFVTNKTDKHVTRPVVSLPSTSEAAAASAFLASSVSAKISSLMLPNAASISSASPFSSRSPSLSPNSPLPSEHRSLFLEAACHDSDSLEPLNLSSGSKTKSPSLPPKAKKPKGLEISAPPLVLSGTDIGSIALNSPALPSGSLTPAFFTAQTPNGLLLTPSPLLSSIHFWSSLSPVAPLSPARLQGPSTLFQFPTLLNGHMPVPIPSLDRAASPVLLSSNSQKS
Method in brief: as §1

[10] = molecular target: T7, FEV (Homo sapiens, UniProt Q99581 1-238); conditions: protein: recombinant; tags: N-terminal GST; dsDNA, one strand shown
T7 sequence: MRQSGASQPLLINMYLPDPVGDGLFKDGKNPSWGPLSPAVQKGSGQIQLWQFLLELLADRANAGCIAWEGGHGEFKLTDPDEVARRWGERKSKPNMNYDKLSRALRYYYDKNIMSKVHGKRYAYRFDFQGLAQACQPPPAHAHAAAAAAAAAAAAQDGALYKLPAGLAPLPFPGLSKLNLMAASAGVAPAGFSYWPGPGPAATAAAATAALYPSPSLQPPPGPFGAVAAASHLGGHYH
Method in brief: as §1

[11] = molecular target: ETV5 (Homo sapiens, UniProt P41161 1-510); conditions: protein: recombinant; tags: N-terminal GST; dsDNA, one strand shown
ETV5, sequence (P41161 whole entry): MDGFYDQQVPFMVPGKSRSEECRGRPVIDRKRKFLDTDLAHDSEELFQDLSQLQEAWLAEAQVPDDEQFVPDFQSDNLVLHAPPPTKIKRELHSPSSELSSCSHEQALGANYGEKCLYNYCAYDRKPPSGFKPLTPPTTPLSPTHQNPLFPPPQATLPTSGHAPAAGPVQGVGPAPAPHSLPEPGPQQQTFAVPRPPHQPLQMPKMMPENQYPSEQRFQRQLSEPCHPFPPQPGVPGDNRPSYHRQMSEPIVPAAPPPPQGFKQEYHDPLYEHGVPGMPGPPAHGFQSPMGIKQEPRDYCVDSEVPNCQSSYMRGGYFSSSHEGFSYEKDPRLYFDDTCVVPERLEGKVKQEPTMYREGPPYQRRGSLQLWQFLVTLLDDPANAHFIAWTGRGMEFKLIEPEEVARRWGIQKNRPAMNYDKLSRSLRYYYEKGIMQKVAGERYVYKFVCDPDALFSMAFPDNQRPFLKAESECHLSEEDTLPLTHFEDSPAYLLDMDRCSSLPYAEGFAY
Method in brief: as §1

[12] = molecular target: HSF1 (Homo sapiens, UniProt Q00613 1-529); conditions: protein: recombinant; tags: N-terminal GST; chain copies: 3; dsDNA, one strand shown
HSF1, sequence (Q00613 whole entry): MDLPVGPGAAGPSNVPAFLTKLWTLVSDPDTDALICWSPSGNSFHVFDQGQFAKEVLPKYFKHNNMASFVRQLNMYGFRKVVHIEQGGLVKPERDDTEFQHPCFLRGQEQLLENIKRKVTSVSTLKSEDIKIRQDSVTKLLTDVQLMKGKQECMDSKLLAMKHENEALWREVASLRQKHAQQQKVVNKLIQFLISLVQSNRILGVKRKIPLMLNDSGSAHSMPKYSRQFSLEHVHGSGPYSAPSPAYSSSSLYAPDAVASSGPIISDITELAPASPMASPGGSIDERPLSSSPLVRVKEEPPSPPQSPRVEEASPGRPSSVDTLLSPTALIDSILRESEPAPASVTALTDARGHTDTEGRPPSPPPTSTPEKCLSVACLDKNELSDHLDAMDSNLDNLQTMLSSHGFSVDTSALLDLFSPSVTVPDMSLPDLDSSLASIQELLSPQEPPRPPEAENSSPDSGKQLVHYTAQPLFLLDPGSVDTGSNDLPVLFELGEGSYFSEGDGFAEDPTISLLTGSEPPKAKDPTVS
Method in brief: as §1

[13] = molecular target: T8, SPIC (Homo sapiens, UniProt Q8N5J4 1-248); conditions: protein: recombinant; tags: N-terminal GST; dsDNA, one strand shown
T8 sequence: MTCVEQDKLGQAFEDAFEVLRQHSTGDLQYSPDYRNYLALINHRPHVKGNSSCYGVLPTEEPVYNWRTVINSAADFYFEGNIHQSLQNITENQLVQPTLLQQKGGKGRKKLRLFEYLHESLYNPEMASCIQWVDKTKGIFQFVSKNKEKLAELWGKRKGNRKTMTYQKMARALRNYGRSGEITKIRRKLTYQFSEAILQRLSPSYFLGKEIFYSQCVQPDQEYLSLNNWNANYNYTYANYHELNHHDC
Method in brief: as §1

[14] = molecular target: ELF4 (Homo sapiens, UniProt Q99607 1-663); conditions: protein: recombinant; tags: N-terminal GST; dsDNA, one strand shown
ELF4, sequence (Q99607 whole entry): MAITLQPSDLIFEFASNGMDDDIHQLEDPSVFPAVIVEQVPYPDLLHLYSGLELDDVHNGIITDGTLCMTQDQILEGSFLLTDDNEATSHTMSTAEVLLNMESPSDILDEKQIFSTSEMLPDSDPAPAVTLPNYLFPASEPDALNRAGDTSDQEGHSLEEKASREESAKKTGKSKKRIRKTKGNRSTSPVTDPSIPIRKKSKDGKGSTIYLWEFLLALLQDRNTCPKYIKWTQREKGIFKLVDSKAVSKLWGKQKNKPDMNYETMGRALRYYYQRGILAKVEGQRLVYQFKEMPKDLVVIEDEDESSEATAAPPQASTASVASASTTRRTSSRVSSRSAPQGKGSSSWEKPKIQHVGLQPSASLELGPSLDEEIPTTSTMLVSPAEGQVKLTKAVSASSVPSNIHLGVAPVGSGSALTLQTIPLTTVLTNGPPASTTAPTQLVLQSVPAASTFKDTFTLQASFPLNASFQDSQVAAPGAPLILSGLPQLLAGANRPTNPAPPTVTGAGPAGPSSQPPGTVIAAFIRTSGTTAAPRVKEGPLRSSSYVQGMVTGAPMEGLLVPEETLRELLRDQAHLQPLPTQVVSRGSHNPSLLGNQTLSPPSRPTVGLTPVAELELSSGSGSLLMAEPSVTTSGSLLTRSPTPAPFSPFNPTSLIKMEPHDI
Method in brief: as §1

[15] = molecular target: T9, ELK4 (Homo sapiens, UniProt P28324-2 1-405); conditions: protein: recombinant; tags: N-terminal GST; dsDNA, one strand shown
T9 sequence: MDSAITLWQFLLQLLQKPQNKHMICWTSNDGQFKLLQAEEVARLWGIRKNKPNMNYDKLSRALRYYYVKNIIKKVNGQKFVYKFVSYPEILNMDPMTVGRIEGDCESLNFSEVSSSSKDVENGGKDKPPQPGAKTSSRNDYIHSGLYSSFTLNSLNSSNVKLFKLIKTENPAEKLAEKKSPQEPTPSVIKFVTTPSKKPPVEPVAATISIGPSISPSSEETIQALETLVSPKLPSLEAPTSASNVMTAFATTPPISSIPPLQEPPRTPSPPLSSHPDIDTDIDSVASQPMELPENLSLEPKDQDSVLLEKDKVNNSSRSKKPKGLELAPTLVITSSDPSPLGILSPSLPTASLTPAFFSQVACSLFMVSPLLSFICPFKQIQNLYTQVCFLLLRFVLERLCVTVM
Method in brief: as §1

[16] = molecular target: T10, ETV2 (Homo sapiens, UniProt O00321 1-342); conditions: protein: recombinant; tags: N-terminal GST; dsDNA, one strand shown
T10 sequence: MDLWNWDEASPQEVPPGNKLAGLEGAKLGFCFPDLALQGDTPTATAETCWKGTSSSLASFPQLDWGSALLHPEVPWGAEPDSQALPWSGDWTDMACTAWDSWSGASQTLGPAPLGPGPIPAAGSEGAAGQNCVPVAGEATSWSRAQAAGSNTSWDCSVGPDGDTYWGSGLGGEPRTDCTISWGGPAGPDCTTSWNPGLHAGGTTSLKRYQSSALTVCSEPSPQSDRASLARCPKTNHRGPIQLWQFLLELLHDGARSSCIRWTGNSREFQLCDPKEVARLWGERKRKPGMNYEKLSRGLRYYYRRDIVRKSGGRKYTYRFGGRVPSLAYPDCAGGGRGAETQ
Method in brief: as §1

[17] = molecular target: T11, ELF3 (Homo sapiens, UniProt P78545 1-371); conditions: protein: recombinant; tags: N-terminal GST; dsDNA, one strand shown
T11 sequence: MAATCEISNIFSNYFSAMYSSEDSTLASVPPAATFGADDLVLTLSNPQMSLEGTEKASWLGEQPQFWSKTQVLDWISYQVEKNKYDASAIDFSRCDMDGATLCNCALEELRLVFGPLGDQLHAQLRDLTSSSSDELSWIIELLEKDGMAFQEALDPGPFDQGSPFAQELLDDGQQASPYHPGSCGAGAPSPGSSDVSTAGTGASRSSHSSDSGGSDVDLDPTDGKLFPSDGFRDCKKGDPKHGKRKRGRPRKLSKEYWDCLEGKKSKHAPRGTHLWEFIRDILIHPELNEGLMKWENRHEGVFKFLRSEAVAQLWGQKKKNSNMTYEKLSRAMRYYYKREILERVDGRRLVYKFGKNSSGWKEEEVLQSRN
Method in brief: as §1

[18] = molecular target: CRX (Homo sapiens, UniProt O43186 1-299); conditions: protein: recombinant; tags: N-terminal GST; dsDNA, one strand shown
CRX, sequence (O43186 whole entry): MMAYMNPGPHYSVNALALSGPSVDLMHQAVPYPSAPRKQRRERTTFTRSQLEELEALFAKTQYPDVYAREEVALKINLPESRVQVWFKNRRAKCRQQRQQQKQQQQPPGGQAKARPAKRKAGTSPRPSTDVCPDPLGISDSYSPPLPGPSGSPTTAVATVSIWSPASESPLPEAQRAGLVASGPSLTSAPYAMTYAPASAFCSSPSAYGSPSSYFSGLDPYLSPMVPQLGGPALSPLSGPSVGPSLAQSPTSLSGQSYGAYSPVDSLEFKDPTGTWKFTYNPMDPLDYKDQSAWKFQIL
Method in brief: as §1

[19] = molecular target: ETV1 (Homo sapiens, UniProt P50549 1-477); conditions: protein: recombinant; tags: N-terminal GST; dsDNA, one strand shown
ETV1, sequence (P50549 whole entry): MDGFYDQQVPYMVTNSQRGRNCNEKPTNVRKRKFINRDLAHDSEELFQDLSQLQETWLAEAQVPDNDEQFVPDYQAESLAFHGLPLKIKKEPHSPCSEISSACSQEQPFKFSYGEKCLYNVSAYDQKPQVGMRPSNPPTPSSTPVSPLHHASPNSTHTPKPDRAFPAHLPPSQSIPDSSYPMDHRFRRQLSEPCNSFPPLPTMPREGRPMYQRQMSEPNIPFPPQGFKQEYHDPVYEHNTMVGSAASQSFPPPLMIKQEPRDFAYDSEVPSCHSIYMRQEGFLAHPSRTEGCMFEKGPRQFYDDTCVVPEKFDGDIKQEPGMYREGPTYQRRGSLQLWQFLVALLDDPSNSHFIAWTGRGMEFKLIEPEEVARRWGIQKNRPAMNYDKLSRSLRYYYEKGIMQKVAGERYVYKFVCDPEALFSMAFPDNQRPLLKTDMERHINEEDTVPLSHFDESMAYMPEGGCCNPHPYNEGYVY
Method in brief: as §1

Q: With AATGTA as the sequence, how does the binding signal [1] read?
A: 1.19 fold enrichment (6-mer frequency, TF over GST control)

Q: And the binding signal [2]?
A: 1.09 fold enrichment (6-mer frequency, TF over GST control)

Q: And the binding signal [3]?
A: 1.1 fold enrichment (6-mer frequency, TF over GST control)

Q: And the binding signal [4]?
A: 1.17 fold enrichment (6-mer frequency, TF over GST control)

Q: And the binding signal [5]?
A: 1.16 fold enrichment (6-mer frequency, TF over GST control)

Q: And the binding signal [6]?
A: 1.22 fold enrichment (6-mer frequency, TF over GST control)

Q: What about the binding signal [7] of the same sequence?
A: 1.12 fold enrichment (6-mer frequency, TF over GST control)

Q: What about the binding signal [8] of the same sequence?
A: 1.2 fold enrichment (6-mer frequency, TF over GST control)

Q: And the binding signal [9]?
A: 1.17 fold enrichment (6-mer frequency, TF over GST control)

Q: And the binding signal [10]?
A: 1.12 fold enrichment (6-mer frequency, TF over GST control)

Q: What about the binding signal [11] of the same sequence?
A: 1.11 fold enrichment (6-mer frequency, TF over GST control)

Q: And the binding signal [12]?
A: 1.16 fold enrichment (6-mer frequency, TF over GST control)

Q: What about the binding signal [13] of the same sequence?
A: 1.12 fold enrichment (6-mer frequency, TF over GST control)

Q: And the binding signal [14]?
A: 1.11 fold enrichment (6-mer frequency, TF over GST control)

Q: And the binding signal [15]?
A: 1.32 fold enrichment (6-mer frequency, TF over GST control)

Q: And the binding signal [16]?
A: 1.32 fold enrichment (6-mer frequency, TF over GST control)

Q: And the binding signal [17]?
A: 1.16 fold enrichment (6-mer frequency, TF over GST control)

Q: What about the binding signal [18] of the same sequence?
A: 1.1 fold enrichment (6-mer frequency, TF over GST control)

Q: And the binding signal [19]?
A: 1.23 fold enrichment (6-mer frequency, TF over GST control)
